From PubChem BioAssay AID1529 (NMMLSC, 2009)
The campaign covered roughly 290,000 compounds. About 4,200 (1.4%) were called active. The full list was thinned out, with actives kept by preference. Values without a mark were called inactive.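 Rule for the calls: active = binding response more than 3 SD above or below the average of its plate-row segment, actives on both sides; inconclusive = wells at one plate position flagged as instrument error; inactive = the rest.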

These compounds were tested against Mitogen-activated protein kinase kinase kinase 3 (Homo sapiens) (UniProt Q99759) (assay: modulators of MEKK3-MEK5 PB1 binding, primary screen, biochemical, wildtype MEKK3, multiplex bead flow cytometry, Alexa488-MEK5 (AID 1529;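 note: Alexa488 bead fluorescence after subtracting the streptavidin-only scavenger bead signal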)). Conditions: bead-based flow cytometry, Alexa488-MEK5 binding to MEKK3; at 10 µM; actives lie on both sides; 0 = blocked by unlabeled MEK5, 100 = vehicle.
Mitogen-activated protein kinase kinase kinase 3 (Homo sapiens), sequence (Q99759 whole entry, looked up): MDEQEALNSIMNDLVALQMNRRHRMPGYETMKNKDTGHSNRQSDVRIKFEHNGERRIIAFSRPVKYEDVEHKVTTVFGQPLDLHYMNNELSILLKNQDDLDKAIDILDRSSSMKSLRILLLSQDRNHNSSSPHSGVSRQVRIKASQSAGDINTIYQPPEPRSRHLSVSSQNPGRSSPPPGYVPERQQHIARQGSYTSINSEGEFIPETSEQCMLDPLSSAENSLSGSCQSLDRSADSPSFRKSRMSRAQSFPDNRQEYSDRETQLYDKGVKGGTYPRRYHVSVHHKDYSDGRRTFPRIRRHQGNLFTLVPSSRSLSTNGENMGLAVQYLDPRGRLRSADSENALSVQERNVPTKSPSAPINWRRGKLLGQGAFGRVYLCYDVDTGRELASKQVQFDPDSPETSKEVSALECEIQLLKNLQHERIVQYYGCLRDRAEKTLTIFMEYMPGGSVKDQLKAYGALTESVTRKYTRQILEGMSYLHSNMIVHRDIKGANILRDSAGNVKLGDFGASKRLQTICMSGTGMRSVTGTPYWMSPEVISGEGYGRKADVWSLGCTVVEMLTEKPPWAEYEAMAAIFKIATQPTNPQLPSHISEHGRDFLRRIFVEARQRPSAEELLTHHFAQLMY

SMILES | binding response (% of control)
COc1nnc(-c2ccc(C)c(S(=O)(=O)N(C)C)c2)c2ccccc12 | 101%
Cc1ccc2c(c1)N(C(=O)CCC(=O)NCc1cccnc1)CCO2 | 100%
COc1ccc(/C=C2\SC(=S)N(CCCC(=O)NC3CCCC3)C2=O)cc1OC | 96%
C=CCN(CC=C)S(=O)(=O)c1ccc(C(=O)Nc2nc3c(s2)CCc2ccccc2-3)cc1 | 100%
CCOC(=O)COn1c(=O)c(-c2ccc(OCC)cc2)[n+]([O-])c2ccccc21 | 109%
CC(O)c1cccc(NC(=O)Cc2cccc3ccccc23)c1 (stereo not drawn) | 102%
COc1ccc(C(=O)NCC(=O)N/N=C/c2ccc([N+](=O)[O-])o2)cc1OC | 133% (active)
CC(C)(C)c1nnc(NC(=O)C2c3ccccc3Oc3ccccc32)s1 | 45% [inhibitor] (active)
COc1ccc(NC(=O)N2CCCC(C(=O)Nc3ccccc3OC)C2)cc1 (stereo not drawn) | 100%
COc1ccc(S(=O)(=O)NC(C)C(=O)NCc2ccncc2)cc1Cl (stereo not drawn) | 99%
Cc1cnc(NC(=O)CSc2nnc(C)s2)s1 | 100%
O=C(Nc1ccn(Cc2ccccc2)n1)c1cccc(F)c1 | 135% (active)
COc1ccccc1CN1CC(C(=O)NCCc2cn[nH]c2)CCC1=O (stereo not drawn) | 104%
CCc1ccnc(NC(=O)Nc2ccc(OCc3ccccc3)cc2)c1 | 104%
COc1ccc(S(=O)(=O)NC(C)c2ccccc2)cc1C(=O)N1CCCCC1 (stereo not drawn) | 103%
COc1ccc(C(=O)C[n+]2ccc(N)c(C)c2C)cc1 | 92%
O=c1[nH]c(=S)[nH]c2[nH]c(=S)[nH]c12 | 48% [inhibitor] (active)
CCOC(=O)c1c(Cc2ccc(Cl)cc2)c[nH]c1C | 136% (active)
COc1ccccc1C(=O)N/C(=C/c1ccco1)C(=O)Nc1ccc(C(=O)O)cc1 | 102%
COC(=O)c1ccc(NC(=O)CSc2nnc(CNc3ccc(OC)cc3)n2C)cc1 | 106%
COc1ccc(CCNS(=O)(=O)c2cccc([N+](=O)[O-])c2)cc1 | 111%
CCCC[C@@H]1CN=C(N)N1CCCC | 89%
COC(=O)c1cc(NC(=O)c2cc(C(C)(C)C)nn2Cc2cccc(C)c2)ccc1N1CCOCC1 | 134% (active)
CCOc1ccc(NC(=O)Nc2cc(C)ccc2OC)cc1 | 71% [inhibitor] (active)
CC(C)c1cc(C(N)=O)c(NC(=O)c2cccc(COc3ccc(Br)cc3)c2)s1 | 104%
O=C(CCCOc1ccccc1)Nc1cccc(C(=O)O)c1 | 106%
O=S(=O)(c1ccccc1)N(Cc1cccc(F)c1)c1ccccc1 | 99%
CCOCCCNC(=O)c1ccc(CS(=O)(=O)c2cccc(C(F)(F)F)c2)o1 | 101%
